Assay [1] is described as follows: CCTE_Harrill_HTTr_Apoptosis_MCF7: CCTE's 6-hour Apoptosis Assessment for the High-Throughput Transcriptomics (HTTr) Platform, in MCF-7 cells cultured in DMEM + 10% fetal bovine serum, Harrill Lab (AID 2284011). In short, it runs like this: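 High-content imaging of CellEvent Caspase 3/7 Green signal follows a six-hour exposure, with eight concentrations per chemical. MCF-7 cells grown in DMEM plus 10% fetal bovine serum; activity fitted in both directions against DMSO.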

Assay [2] can be described thus: CCTE_Shafer_MEA_acute_burst_number: CCTE's Neural Acute Assay for Single-Electrode Bursts, Shafer Lab (AID 2284013). In short, it runs like this:
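Rat cortical cultures, DIV 13/15; 40 min baseline, then 40 min with compound 0.03-40 uM, 37 C. Spikes: 300-5000 Hz band-pass, threshold 8x rms noise. Readout = % change in single-electrode bursts vs baseline, loss-of-signal fit.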

Assay [3] can be described thus: CCTE_Shafer_MEA_acute_burst_duration_mean: CCTE's Neural Acute Assay for Mean Burst Duration, Shafer Lab (AID 2284014).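 Also: hits are decreases in mean burst duration relative to DMSO controls.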 The procedure, abridged:
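Primary rat cortical neurons on 16-electrode MEA wells, treated on DIV 13 or 15 with compound (0.03-40 uM; ≥3 wells each). 40-min baseline and 40-min exposure recordings at 37 C; percent change in mean burst duration per well versus DMSO.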

Assay [4] can be described thus: CCTE_Shafer_MEA_acute_per_burst_spike_number_mean: CCTE's Neural Acute Assay for Average Number of Spikes Per Burst, Shafer Lab (AID 2284015).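 Also: hits are decreases in mean spikes per burst versus baseline.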 The procedure, abridged: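 Percent change in mean spikes per single-electrode burst is compared between a 40 min baseline and a 40 min recording with compound (0.03-40 uM). Cultures were rat cortical neurons on MEA plates at DIV 13 or 15, recorded at 37 C, with DMSO as the negative control.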

Assay [5] can be described thus: CCTE_Shafer_MEA_acute_interburst_interval_mean: CCTE's Neural Acute Assay for Mean Interburst Interval, Shafer Lab (AID 2284016).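 Also: percent change of mean interburst interval versus each well's own pre-dose baseline; curves fitted for decrease in interburst interval relative to DMSO.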 The procedure, abridged: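 Percent change in mean single-electrode interburst interval was calculated per well from 40 min recordings before and after compound (0.03-40 uM). Recordings were made at 37 C on rat cortical cultures at DIV 13 or 15, with spikes detected at 8x rms threshold.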

Assay [6] can be described thus: CCTE_Shafer_MEA_acute_burst_percentage_mean: CCTE's Neural Acute Assay for Percentage of Spikes in a Burst, Shafer Lab (AID 2284017).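 As to AC50: curve fitted for loss of signal so potency reflects decreased burst percentage.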 In short, it runs like this: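 Well-level mean burst percentage from a 40-min recording after compound (0.03-40 uM) expressed as percent change from a 40-min baseline at 37C. Cultures: primary rat cortical neurons on MEA, dosed on DIV 13 or 15; fitted downward relative to DMSO.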

A short description of assay [7]: CCTE_Shafer_MEA_acute_burst_percentage_std: CCTE's Neural Acute Assay for Standard Deviation of Burst Percentage, Shafer Lab (AID 2284018).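 Also: fitted in the negative direction so actives lower burst percentage SD.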 The procedure, abridged: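 Primary rat cortical neurons on 16-electrode MEA wells were recorded 40 min at baseline (DIV 13 or 15), then 40 min after compound (0.03-40 uM), at 37 C. Well value is SD across electrodes of spikes-in-bursts/total spikes; endpoint is percent change, DMSO-referenced.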

Assay [8] in a line: CCTE_Shafer_MEA_acute_per_network_burst_spike_number_mean: CCTE's Neural Acute Assay for Average Number of Spikes in a Network Burst, Shafer Lab (AID 2284019).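 As to AC50: curve fitted for loss of signal so actives reduce spikes per network burst.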 In short, it runs like this: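 Primary rat cortical neurons on 16-electrode MEA wells, DIV 13 or 15, 37 C; 40-min baseline then 40-min recording with compound (0.03-40 uM). Spikes per network burst (total spikes/number of bursts) expressed as percent change from baseline, DMSO reference.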

Assay [9] is described as follows: CCTE_Shafer_MEA_acute_per_network_burst_spike_number_std: CCTE's Neural Acute Assay for Standard Deviation of Number of Spikes in a Network Burst, Shafer Lab (AID 2284020).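 Also: fitted for decrease in spike-number SD versus DMSO so actives lower it.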 In short, it runs like this: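 Primary rat cortical neurons on 48-well MEAs (16 electrodes/well) recorded at DIV 13 or 15: 40-min baseline, then 40 min with compound (0.03-40 uM), 37 C. Value is percent change in SD of spikes per network burst, relative to DMSO.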

Assay [10] is described as follows: CCTE_Shafer_MEA_acute_per_network_burst_electrodes_number_mean: CCTE's Neural Acute Assay for Mean Number of Electrodes in a Network Burst, Shafer Lab (AID 2284021).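 Also: curves fitted for decreases only so hits reduce electrodes per burst.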 In short, it runs like this:
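Percent change from baseline was computed as mean electrode count per network burst, comparing 40 min recordings before and during compound (0.03-40 uM) exposure. Cultures were rat cortical neurons at DIV 13 or 15, recorded on MEAs at 37 C with an adaptive 8x rms threshold.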

Assay [11] in a line: CCTE_Shafer_MEA_acute_network_burst_percentage: CCTE's Neural Acute Assay for Percentage of Network Bursts, Shafer Lab (AID 2284022).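 Also: curves fitted for loss so actives lower network burst percentage.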 In short, it runs like this:
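Network burst percentage (spikes in network bursts divided by total spikes) recorded at 37 C over 40 min baseline and 40 min after compound, 0.03-40 uM, in rat cortical cultures at DIV 13 or 15. Analysed as percent change from baseline versus DMSO.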

Assay [12] in a line: CCTE_Shafer_MEA_acute_cross_correlation_area: CCTE's Neural Acute Assay for Area of Cross Correlation, Shafer Lab (AID 2284024).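 Also: area under pooled inter-electrode spike cross-correlation near zero lag as percent change from own baseline; curves fitted for loss of cross-correlation area so actives lower synchrony.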 In short, it runs like this:
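Percent change in well-wide cross-correlation area (window around zero lag) between 40 min baseline and 40 min post-compound recordings, 37 C; rat cortical cultures on MEA at DIV 13 or 15, dosed 0.03-40 uM, wells needing >/= 10 active electrodes.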

Assay [13] can be described thus: CCTE_Shafer_MEA_acute_synchrony_index: CCTE's Neural Acute Assay for Synchrony, Shafer Lab (AID 2284027).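 Also: network synchrony index of spontaneous spiking in primary rat cortical neurons on MEAs; fitted for loss of signal so actives lower synchrony relative to DMSO.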 In short, it runs like this:
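Spontaneous firing of mature rat cortical networks is captured extracellularly on microelectrode arrays at 37 C, with wells needing ≥10 active electrodes. Each compound (0.03-40 uM) is judged by the change in synchrony index from baseline over 40 min.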

Assay [14] in a line: CCTE_Shafer_MEA_dev_firing_rate_mean: CCTE's Neural Network Formation Assay for Mean Firing Rate, Shafer Lab (AID 2284031).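 Also: AUC of well mean spike rate recorded on DIV 5 7 9 and 12.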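 As to AC50: curve fitted for loss of firing so AC50 reflects decreased mean firing rate.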 The procedure, abridged: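 Developing rat cortical networks on MEA plates undergo 12-day compound exposure. Firing frequency, averaged across active electrodes, is integrated as area under the curve over four recording days, referenced to DMSO.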
A short description of assay [15]: CCTE_Harrill_HTTr_CellCount_MCF7: CCTE's Cell Proliferation Assessment for the High-Throughput Transcriptomics (HTTr) Platform, Harrill Lab (AID 2284012; active = hit-call score of the fitted dose curve at least 0.9, where 1 is the maximum;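 also: count of Hoechst-stained nuclei per well by high-content imaging in MCF-7 cells; cells exposed to compound for six hours; intended direction is loss of nuclei count meaning fewer cells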). In short, it runs like this: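 Nuclei counting (Hoechst, high content imaging) in MCF-7 after a 6 h treatment at eight concentrations. Activity fitted bidirectionally, DMSO as negative control.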
The target in assay [16] is Estrogen receptor (Homo sapiens) (UniProt P03372). The assay can be described thus: CCTE_Deisenroth_AIME_384WELL_LUC_Active: CCTE's 384-well Estrogen Receptor Transactivation Assay with AIME metabolic competence (ERTA luciferase; metabolism positive), Deisenroth Lab (AID 2284030; active = hit-call score of the fitted dose curve at least 0.9, where 1 is the maximum). In short, it runs like this:
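VM7Luc4E2 breast cells were given, for 24 hours, medium pre-incubated for 2 hours with parent chemical (0.002-200 uM, 10 concentrations) and alginate-encapsulated phenobarbital/beta-naphthoflavone-induced rat hepatic S9. Luciferase gain of signal was fitted against 17beta-estradiol; n=4 or more.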

The target is the same in assay [17]. Briefly: CCTE_Deisenroth_AIME_96WELL_LUC_Active: CCTE's 96-well Estrogen Receptor Transactivation Assay with AIME metabolic competence (ERTA luciferase; metabolism positive), Deisenroth Lab (AID 2284023; active = hit-call score of the fitted dose curve at least 0.9, where 1 is the maximum). In short, it runs like this: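 Chemicals pre-incubated 2 h with alginate-immobilized phenobarbital/beta-naphthoflavone-induced male Sprague Dawley rat liver S9, then medium transferred to VM7Luc4E2 cells for 24 h luciferase read-out. 10-point series 0.002 - 200 uM; fitted relative to 17beta-estradiol.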

The target is the same in assay [18]. Briefly: CCTE_Deisenroth_AIME_96WELL_LUC_Inactive: CCTE's 96-well Estrogen Receptor Transactivation Assay without AIME metabolic competence (ERTA luciferase; metabolism negative), Deisenroth Lab (AID 2284025; active = hit-call score of the fitted dose curve at least 0.9, where 1 is the maximum). In short, it runs like this: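 VM7Luc4E2 breast cells, luciferase read 24 h after dosing with medium pre-incubated 2 h on alginate-water lids (metabolism negative). 10-point series 0.002–200 uM, single technical replicate, n≥4; fit relative to 17beta-estradiol.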

A short description of assay [19]: CCTE_Deisenroth_AIME_96WELL_CTox_Active: Cytotoxicity Assessment (CTOX) in CCTE's 96-well Estrogen Receptor Transactivation Assay with AIME metabolic competence (metabolism positive), Deisenroth Lab (AID 2284028; active = hit-call score of the fitted dose curve at least 0.9, where 1 is the maximum). The procedure, abridged: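 Chemicals (0.002–200 uM) were first incubated 2 h with alginate-immobilized phenobarbital/beta-naphthoflavone-induced male rat liver S9; conditioned medium then went onto VM7Luc4E2 cells for 24 h, with viability read by protease-substrate fluorescence, fitted bidirectionally.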

Assay [20] can be described thus: CCTE_Deisenroth_AIME_96WELL_CTox_Inactive: Cytotoxicity Assessment (CTOX) in CCTE's 96-well Estrogen Receptor Transactivation Assay without AIME metabolic competence (metabolism negative), Deisenroth Lab (AID 2284029; active = hit-call score of the fitted dose curve at least 0.9, where 1 is the maximum). In short, it runs like this:
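Chemicals (10-point series, 0.002-200 uM) were incubated 2 h with alginate-water microspheres lacking S9. The conditioned medium was then transferred onto VM7Luc4E2 cells for 24 h. Viability was measured by protease-substrate cleavage to a fluorescent probe, with loss of signal fitted bidirectionally; n≥4 experimental replicates.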

We go through 18 compounds from PubChem BioAssay (EPA / NIEHS).

Results filed as inconclusive are left out. Where a structure was tested more than once in an assay, its records may differ in their call. Activity calls are given as the source filed them. The calls were made as follows, unless noted: active = hit-call score of the fitted dose curve at least 0.9, where 1 is the maximum; inactive = score below 0.9.

Sequence of Estrogen receptor (Homo sapiens) (P03372 whole entry, looked up): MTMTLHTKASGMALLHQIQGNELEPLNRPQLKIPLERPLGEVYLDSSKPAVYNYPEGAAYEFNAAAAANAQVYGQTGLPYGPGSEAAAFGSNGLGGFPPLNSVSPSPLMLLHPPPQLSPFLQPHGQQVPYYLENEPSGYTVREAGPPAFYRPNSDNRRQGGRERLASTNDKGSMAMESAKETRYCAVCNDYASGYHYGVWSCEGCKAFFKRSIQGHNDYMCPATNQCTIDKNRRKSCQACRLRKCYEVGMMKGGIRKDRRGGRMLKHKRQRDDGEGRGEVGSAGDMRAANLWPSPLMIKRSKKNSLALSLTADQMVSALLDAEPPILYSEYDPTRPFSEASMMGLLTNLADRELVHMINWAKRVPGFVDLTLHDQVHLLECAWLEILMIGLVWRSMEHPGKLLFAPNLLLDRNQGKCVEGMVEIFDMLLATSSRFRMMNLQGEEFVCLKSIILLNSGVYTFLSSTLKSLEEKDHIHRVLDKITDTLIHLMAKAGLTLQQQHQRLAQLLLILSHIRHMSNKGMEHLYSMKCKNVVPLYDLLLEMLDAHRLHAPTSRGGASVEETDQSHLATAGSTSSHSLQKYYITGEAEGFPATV

What is called AC50 is the concentration at which the activity in the assay is half-maximal. For `Nc1ncn([C@@H]2O[C@H](CO)[C@@H](O)[C@H]2O)c(=O)n1`, the result in assay [1], in assay [3], in assay [9] and in assay [14] was inactive. Further, the AC50 in assay [2] was 0.0142 µM (active); in [4], 5 µM (active); in assay [5], 7.71 µM (active); in assay [6], 8.06 µM (active); in [7], 15 µM (active); in assay [8], 0.992 µM (active). For the same compound, the AC50 in [10] is 5 µM (active); in assay [11] it was 8.38 µM (active); in assay [12], 0.00671 µM (active); in assay [13] it was 9.61 µM (active); in assay [14], 3.41 µM (active).
Take `NC(=O)OCC(COC(N)=O)c1ccccc1`: the outcome in assay [1] and in assay [15] was inactive.
Turning to `C=C(C)[C@H]1CC=C(C)CC1`, the outcome in [1] was inactive.
Take `Cc1cnc(NC(=O)C2=C(O)c3ccccc3S(=O)(=O)N2C)s1`: the outcome in assay [1] was inactive.
Regarding `CCCCC(CC)COC(=O)c1ccccc1O` (centres undefined), the outcome in assay [1], in assay [2], in [3], in assay [4], in [6] and in assay [7] was inactive. For the same compound, the call in assay [8], in assay [9], in assay [10], in assay [11], in [12] and in assay [13] was inactive. For the same compound, in [5], the AC50 is 7.5 µM (active).
Take `O=C(Nc1cccc(C(F)(F)F)c1)c1cc(Br)cc(Br)c1O`: in [1], the outcome was inactive.
For `CC(=O)[C@H]1[C@H](C#N)C[C@H]2[C@@H]3CC=C4C[C@@H](O)CC[C@]4(C)[C@H]3CC[C@@]21C`, the outcome in [1] and in assay [15] was inactive.
As for `Cn1c([N+](=O)[O-])cnc1COC(N)=O`, the result in assay [1] was inactive.
With `C[C@]12CCC(=O)C=C1CC[C@@H]1[C@@H]2C(=O)C[C@@]2(C)[C@H]1CC[C@]2(O)C(=O)CO`, the result in assay [1] and in assay [15] was inactive.
For the compound `C=C1C2CCC(C2)C1(C)C` (centres undefined), the outcome in assay [1] and in assay [16] was inactive.
On to `C1=Cc2ccccc2C1`, for which the outcome in assay [1] was inactive.
Take `Cc1ccc(C(C)(C)C)cc1`: the result in assay [1] and in assay [15] was inactive.
As for `CN(C)c1ccc(C(=N)c2ccc(N(C)C)cc2)cc1`, in [1], the AC50 is 40.5 µM (active) and the result was inactive. Moreover, the AC50 in assay [14] was 2.67 µM (active).
Regarding `Cc1cccc(N(C)C(=S)Oc2ccc3ccccc3c2)c1`, the result in [1] was inactive.
The same measure, in the same setting: with `CCCCOCCOC(=O)COc1nc(Cl)c(Cl)cc1Cl` the entry was “inactive”; with `COC(=O)C1=C(C)NC(C)=C(C(=O)OCC(C)C)C1c1ccccc1[N+](=O)[O-]` (centres undefined), “inactive”.
Turning to `CCCCCCCCCCCCCCCC[n+]1ccccc1`, the AC50 in assay [1] is 61.4 µM (active).
As to `CC(C)(C)c1ccc(OC(=O)c2ccccc2O)cc1`, the AC50 in [17] is 17.8 µM (active); in assay [18], 23.7 µM (active). The compound was classed as inactive in assay [19] and in assay [20].
